Screening results from PubChem BioAssay.
Compounds with a hit are over-represented: about 5.3% of the library has one in this group of screens.
VACV Venus inh = qHTS for Stage-Specific Inhibitors of Vaccinia Orthopoxvirus: Venus Reporter Primary qHTS; 330,000 tested, 0.46% active; Potency, µM (top dose mostly 36.5 µM), actives largely listed as inhibitors; AID 720580, 2013; Vaccinia virus Venus reporter expression, fluorescence; calls by dose curve; tested in A549 cells; also: nearly all actives have a fitted effect of over 30% in size
HCV inh = qHTS Assay for Inhibitors of Hepatitis C Virus (HCV) | Huh7.5.1 HCVcc-Cre infection, luciferase reporter, 44 h | Potency, µM (series often up to 41.8 µM), hits mostly inhibitors | 340,000 tested, 3.4% active | AID 651820, 2012; active = well fitted inhibition curve with a large enough effect; inconclusive = small, poorly fitted or top-dose-only effect, or another doubt; inactive = no such curve, though single readings can be large or run the other way
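Reporter virus HCVcc-Cre (~0.5 moi) infects cells exposed to compound; seeding density 1,000 cells/well with 4 h settling beforehand. Luminescence, 15 sec read, taken 44 h post-infection following a 15 min RT substrate incubation.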
Vaccinia mCherry = qHTS for Stage-Specific Inhibitors of Vaccinia Orthopoxvirus: mCherry Reporter Primary qHTS; Potency, µM (series often up to 36.5 µM), most hits filed as inhibitors; Vaccinia virus mCherry reporter infection, fluorescence; 310,000 tested, 0.63% active; AID 720579, 2013; calls by dose curve; tested in A549 cells; also: nearly all actives have a fitted effect of over 35% in size
Marburg entry inh = qHTS for inhibitors of binding or entry into cells for Marburg Virus | AID 540276, 2011 | Marburg virus pseudotyped entry inhibition, cell reporter | 300,000 tested, 1.8% active | Potency, µM (top dose mostly 37.8 µM), actives largely listed as inhibitors; calls by dose curve; tested in HEK293 cells
LASV entry inh = qHTS for Inhibitors of binding or entry into cells for Lassa Virus | Lassa virus pseudotype entry inhibition, cell reporter | AID 540256, 2011 | Potency, µM (highest dose often 37.9 µM), usual class: inhibitors | 300,000 tested, 1.2% active; calls by dose curve; tested in HEK293 cells; also: nearly all actives have a fitted effect of over 50% in size
FMDV inh = High Throughput Screening for Foot and Mouth Disease Virus Antivirals; 410,000 tested, 1.2% active; FMDV antiviral cell-based qHTS; Potency, µM (highest dose often 57.9 µM), actives largely listed as inhibitors; calls by dose curve; tested in HEK293T cells; also: read-out not given here; nearly all actives have a fitted effect of over 45% in size
Numbers stand for hits; – = inactive; ? = inconclusive; · = no result shown; [ ] = dose if it differs, or a comment.

SMILES | VACV Venus inh | HCV inh | Vaccinia mCherry | Marburg entry inh | LASV entry inh | FMDV inh
CC1(C)Cc2c(C#N)c(N3CCN(C(=O)c4ccco4)CC3)nc(-c3ccco3)c2CS1 | · | 8.9µM | · | – | – | –
CCCC[C@]12Cc3cc(C#N)ccc3[C@H](O1)c1c(cc(C)n(-c3ccccc3)c1=O)O2 | · | · | · | – | · | ·
C/C(=N\Nc1nc(-c2ccccc2O)nc2ccccc12)c1ccccc1 | – | – | – | – | – | –
CN(C)S(=O)(=O)N1CCC(Oc2ccc(C(=O)NC3CCCCC3)cc2)CC1 | – | – | – | – | – | –
COc1ccc(C(CC(=O)c2ccc(C)cc2)Nc2ccc([N+](=O)[O-])cc2)cc1 (centres undefined) | – | 13µM | – | ? | ? | –
COc1ccc(Cl)cc1Nc1nc(N2CCCC2)nc(N2CCCC2)n1 | · | – | · | – | · | ·
Cc1ccc(NC(=O)c2noc3c2CCCCC3)cc1 | · | – | · | ? | 15µM | –
COCCN(C(=O)C1CCCC1)c1c(N)n(Cc2ccccc2)c(=O)[nH]c1=O | – | – | – | ? | – | –
COc1ccc(/C=C\C(=O)c2c(O)ccc3c(C)cc(=O)oc23)cc1OC | ? | 10µM | – | ? | ? | 35µM
COc1ccc(/C=C/C(=O)c2c(O)cc(C)oc2=O)c(OC)c1 | – | 11µM | – | – | – | –
Cc1cc(C)c(NC(=O)Cc2ccc(-n3c(C)nc4cccnc43)cc2)c(C)c1 | – | · | – | · | – | ?
CCCN(CCC)c1nc(-c2ccccn2)nc2ccccc12 | ? | ? | 4.5µM | ? | ? | ?
COc1ccc(CCNc2nc(N3CCCCC3)nc(N3CCCCC3)n2)cc1OC | – | 22µM | · | ? | ? | –
CCC(CC)C(=O)Nc1ccc(C(=O)Nc2cc(C)on2)cc1 | – | – | – | – | – | –
c1ccc(N2CCN(c3c4c(nc5ncnn35)CCC4)CC2)cc1 | · | ? | · | ? | – | ?
COc1ccc2c(c1)CCC1C2CC[C@@]2(C)C1CC[C@@H]2NCCCCCCN1C(=O)CCC1=O (some centres undefined) | · | · | · | ? | 13µM | ·
c1ccc(-n2nnc3c(N4CCOCC4)ncnc32)cc1 | · | – | · | 2.31µM | 5.17µM | –
CC(=O)OC1CC2C(C)(C)C(=O)CC[C@]2(C)C2CC[C@@]3(C)C(c4ccoc4)OC(=O)C4OC43[C@]12C (some centres undefined) | – | · | – | · | · | –
Cc1ccc(NC(=O)Cc2ccc(Cl)c(Cl)c2)cc1S(=O)(=O)N(C)C | – | ? | – | ? | 13µM | 22µM
O=C(NCC(c1ccco1)N1CCCCC1)c1ccc(COc2ccccc2)cc1 (centres undefined) | – | 13µM | – | ? | ? | ?
S=C(NCCCN1CCOCC1)Nc1cccc(Cl)c1 | – | – | – | – | 13µM | –
COc1ccc(CN2CCC3(CC2)c2ccccc2[C@@H](NC(=O)c2ccco2)[C@@H]3OC)c(O)c1 | – | · | – | · | · | –
Cc1ccc(OCC(=O)NN=C2c3ccccc3-c3ccccc32)cc1 | · | 14µM | · | ? | – | –
OCCN1C2=NCCCN2c2ccccc21 | – | – | – | ? | – | –
Nc1nc(SCC(=O)Nc2cc(Cl)ccc2Cl)n[nH]1 | – | – | – | – | – | –
SMILES | VACV Venus inh | HCV inh | Vaccinia mCherry | Marburg entry inh | LASV entry inh | FMDV inh
O=C1C2C3C=CC(CC3)C2C(=O)N1c1ccccc1 (centres undefined) | · | – | · | · | · | –
CC1Cc2ccccc2N1C(=O)CSc1nc2c(c(=O)n(C)c(=O)n2C)n1Cc1ccccc1 (centres undefined) | – | 3.55µM | – | ? | ? | –
Nc1[nH]c(C(=O)c2ccccc2)c(-c2ccncc2)c1C(=O)NCCc1c[nH]c2ccccc12 | – | · | – | · | · | –
Cc1ccccc1OCc1nnc(SCc2cc(=O)c3cc(F)ccc3[nH]2)n1C | – | · | – | · | – | ?
CC(=O)c1ccc(NC(=O)C(C)n2nc(-c3ccccc3)ccc2=O)cc1 (centres undefined) | – | · | – | – | – | –
COc1ccc(-c2nsc3c(N4CCCCC4C)ncnc23)cc1 (centres undefined) | – | ? | – | · | · | 0.032µM
CN1CCN(c2nnc(-c3ccc(F)cc3)c3ccccc23)CC1 | – | – | ? | – | – | –
CN1CCN(CC(O)Cn2c3ccccc3c3ccccc32)CC1 (centres undefined) | · | ? | · | · | · | –
O=C1NC(=S)S/C1=C/c1ccc(N2CCOCC2)o1 | – | ? | – | ? | – | ?
O=c1[nH]c(=O)n(C2CC(O)C(CO)O2)cc1C(F)(F)F (centres undefined) | – | · | 2µM | · | · | –
CCN1CCN(c2nnc(-c3ccc(F)cc3)c3ccccc23)CC1 | ? | 2.8µM | – | ? | – | –
S=C(Nc1ccccc1)Nc1ccc(OCc2ccc(Cl)cc2Cl)cc1 | · | ? | · | ? | ? | 0.316µM
Cc1ccc(Cn2c(=O)n(Cc3ccccc3)c(=O)c3oc4ccccc4c32)cc1 | – | · | – | · | – | –
CCOC(=O)c1ccccc1NC(=O)c1ccccc1N(C)S(C)(=O)=O | – | – | – | – | – | –
O=C(NC1CCN(Cc2ccccc2)CC1)c1cc(S(=O)(=O)N2CCOCC2)ccc1Cl | · | – | · | · | · | –
OC[C@@H](O)C(O)[C@H](O)CO | – | · | – | · | · | –
COc1ccc(C2CC(O)(c3ccccc3)Oc3cc(OC)ccc32)cc1 (centres undefined) | ? | 4.47µM | ? | · | · | –
CCN(CC)c1ccc(NC(=O)C(NS(=O)(=O)c2cccs2)C(C)C)c(C)c1 (centres undefined) | – | · | – | – | – | –
COc1ccccc1NC(=O)Cn1c(C)nc2c(sc(=S)n2Cc2ccco2)c1=O | –[7.34 µM] | 13µM | –[7.34 µM] | · | · | –
COc1ccc([N+](=O)[O-])cc1NCc1ccccc1 | – | 6.3µM | ? | – | – | –
CCOC(=O)CC1C(=O)NCCN1S(=O)(=O)c1cc(Cl)c(Cl)cc1Cl (centres undefined) | – | – | ? | 1.6µM | – | –
COc1ccc(OC)c(-c2ccnc(-n3ncc(C(=O)N(C)CCO)c3C3CC3)n2)c1 | – | · | – | · | · | –
CC(C)(C)OC(=O)N1CCN(C(=O)c2nc[nH]c2C(=O)N2CCN(c3ccccc3)CC2)CC1 | – | – | – | · | · | –
Nc1c(C(=O)Nc2ccc(OC(F)(F)F)cc2)sc2nc3c(cc12)N1CCC3CC1 | ? | · | ? | – | – | 25.1µM
Cc1ccc(S(=O)(=O)NCCSc2nnnn2-c2ccccc2)cc1 | – | – | – | – | – | –
N[C@@H]1C=CC=C(C(=O)O)C1 | · | · | · | – | · | ·
CC(=O)N1CCc2cc(S(=O)(=O)NCCC(=O)NCCc3ccccc3)ccc21 | – | – | – | – | – | ?
